Most compounds without a hit are left out; they make up all but 1.5% or so of the library.
CFTR F508del cor: correctors of CFTR F508del function in bronchial epithelial cells | activity (quench increase), % at 7.58 µM | CFBE cells, YFP halide quenching; stimulated with forskolin plus potentiator P3; % fluorescence drop versus neutral controls | 350,000 tested, 0.36% active;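 active = mean added fluorescence quench of at least 8% versus neutral control, with both replicates also reaching 8%; inconclusive = only one of the mean or replicate conditions met; inactive = mean below 8% and not both replicates reaching 8%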;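 also: cells transiently co-express mutant CFTR-F508del with the halide-sensitive YFP; corrector assay measuring rescue of mutant channel to the surface after 24 h compound exposure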
dFosB activator: activators of mouse delta FosB homodimer. P13346. purified delta FosB, TAMRA-CDK5 oligo fluorescence polarization; percent of positive-control signal above neutral wells. activation, % at 25 µM. 340,000 tested, 0.99% active. AID 493131;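 active = mean activation above about 17%, with every replicate also reaching it, limit read from the data, passing the limit was not always enough; inconclusive = only one of the two conditions met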
RAD54 branch: RAD54 (human) branch migration inhibition; Q92698; RAD54 Holliday junction branch migration, FAM/BHQ fluorescence; inhibition, % at 10.4 µM; 360,000 tested, 0.14% active;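 active = mean normalized replicate activity at least 40 and at least half of replicates scoring 40 or more; inconclusive = only one of the two criteria met; inactive = mean below 40 and under half of replicates reaching 40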;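 also: 0% = median of neutral control wells and 100% = median of positive control wells; inhibitors cause a drop in the FAM fluorescence signal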
Target sequence (Q92698 whole entry, looked up): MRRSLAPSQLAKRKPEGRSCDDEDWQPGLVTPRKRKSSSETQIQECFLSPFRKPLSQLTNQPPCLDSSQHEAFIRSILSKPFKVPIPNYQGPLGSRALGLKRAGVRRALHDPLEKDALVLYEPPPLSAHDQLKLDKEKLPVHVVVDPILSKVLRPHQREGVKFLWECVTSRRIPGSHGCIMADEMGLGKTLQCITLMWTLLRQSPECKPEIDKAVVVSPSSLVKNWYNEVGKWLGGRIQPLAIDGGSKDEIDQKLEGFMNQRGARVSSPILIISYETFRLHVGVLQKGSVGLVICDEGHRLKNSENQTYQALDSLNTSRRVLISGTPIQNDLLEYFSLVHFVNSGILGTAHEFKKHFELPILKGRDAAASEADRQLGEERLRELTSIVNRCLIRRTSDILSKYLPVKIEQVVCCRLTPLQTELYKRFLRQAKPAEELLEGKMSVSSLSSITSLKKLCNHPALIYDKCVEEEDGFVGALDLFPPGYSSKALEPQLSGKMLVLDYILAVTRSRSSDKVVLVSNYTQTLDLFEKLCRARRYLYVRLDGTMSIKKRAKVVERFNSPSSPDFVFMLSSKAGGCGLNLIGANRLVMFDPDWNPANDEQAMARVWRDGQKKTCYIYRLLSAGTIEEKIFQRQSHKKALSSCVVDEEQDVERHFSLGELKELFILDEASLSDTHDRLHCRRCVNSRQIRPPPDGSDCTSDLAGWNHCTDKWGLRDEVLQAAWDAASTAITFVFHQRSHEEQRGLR
RAD52 inh: RAD52 (human) annealing inhibition; P43351; recombinant RAD52 DNA annealing, FRET fluorescence; inhibition, % at 18.7 µM; 360,000 tested, 0.46% active; AID 651710;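 active = every replicate showing at least 50% inhibition; inconclusive = mean inhibition at least 50% but not in every replicate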
N-glyco inh: blocks N-linked glycosylation in D54 reporter cells | D54 ERlucT glycosylation luciferase reporter, 24 h; percent of 100 nM tunicamycin response | reporter increase, % at 12.5 µM | 360,000 tested, 0.23% active | AID 588692;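 active = mean luciferase reporter signal, scaled so untreated is 0 and the glycosylation-blocking control 100, at or above a set limit in every replicate; inconclusive = mean reaches the limit but not every replicate does; inactive = mean below the limit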;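 also: luciferase carries N-glycosylation sites so blocking glycosylation raises the light; 0% = median of neutral control wells and 100% = median of 100 nM tunicamycin wells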
PvdQ inh: blocks Pseudomonas aeruginosa PvdQ acylase activity; purified PvdQ acylase, fluorescence plate reader; inhibition, % at 10 µM; 340,000 tested, 0.063% active; in the data active = inhibition above about 30%, passing the limit was not always enough; inconclusive = no clear call, values can overlap the other calls;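 also: 0% = vehicle neutral wells and 100% = reference inhibitor wells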
The depositor's hits bear a star; u = inconclusive; x = no result given; ! = not confirmed by another sample.

SMILES	CFTR F508del cor	dFosB activator	RAD54 branch	RAD52 inh	N-glyco inh	PvdQ inh
Cc1noc(C)c1S(=O)(=O)Nc1ccc2c(c1)C(=O)N([C@@H](C)CO)C[C@@H](C)[C@H](CN(C)CC1CC1)OCCCC[C@H](C)O2	0.0	x	-13.0	x	x	x
O=C(c1ccc(F)cc1)N1C[C@@H]2N[C@H](C1)C2c1ccc(-c2ccc(F)cc2)cc1 (stereo partly specified)	-0.9	x	x	50.1*	x	x
COc1ccc2c3c([nH]c2c1)[C@H](CO)N(C(=O)C1CCCCC1)CC31CN(Cc2nccs2)C1	2.8	x	x	x	x	x
CCCNC(=O)N1C[C@@H](O)COC[C@H]2O[C@H](CC(=O)NCc3ccncn3)CC[C@@H]21	-2.7	x	-6.6	2.3	x	x
CCOC(=O)c1cccc(NC(=O)c2ccc(NC(=O)c3ccco3)cc2)c1	-2.7	16.3*	1.4	-7.4	-0.6	1.2
CN(C)CCCN(C(=O)c1ccc(S(=O)(=O)N2CCc3ccccc3C2)cc1)c1nc2c(F)cc(F)cc2s1	x	37.4*	11.1	x	-3.0	4.0
CCOC(=O)C1=C(C)N(CC(C)C)C(=O)C1	0.8	1.2	x	-2.4	0.2	-9.5
Cc1[nH]n(-c2ccccc2)c(=O)c1C=Nc1ccc(S(=O)(=O)N=C(N)N)cc1	-0.5	26.4*	1.0	-13.7	-0.8	3.6
O=C(Nc1c(Cl)ccc2nsnc12)c1ccc(Br)o1	0.3	x	x	-10.5	-1.2	x
CC(C)NC(=O)NC(=O)COC(=O)c1ccc(S(=O)(=O)Nc2ccccc2)cc1	22.8*	-5.7	x	-4.0	-0.5	-7.2
Cn1c2ccc(F)cc2c2nnc(SCCN3CCCCC3)nc21	-0.1	4.6	x	8.5	11.3	9.6
C[C@@H]1CN([C@@H](C)CO)S(=O)(=O)c2ccc(-c3ccc(C#N)cc3)cc2O[C@H]1CN(C)Cc1cccc(F)c1	8.0*	x	-8.3	-14.7	x	x
COc1ccc(OC)c(Nc2cc(C)nc3ccc(C)cc23)c1	11.5*	0.8	19.9	0.8	11.8	-11.2
Cc1noc(C)c1S(=O)(=O)Nc1ccc2c(c1)C(=O)N([C@H](C)CO)C[C@H](C)[C@@H](CN(C)S(=O)(=O)c1ccc(F)cc1)OCCCC[C@@H](C)O2	0.8	x	-2.3	76.4*	x	x
O=c1[nH]c(=O)n([C@H]2C[C@H](O)[C@@H](CO)O2)cc1F	2.2	3.0	6.2	10.4	-1.5	-10.6
Cc1ccc(S(=O)(=O)NC2=C(N3CCN(Cc4ccccc4)CC3)C(=O)c3ccccc3C2=O)cc1	x	-3.6	4.0	-6.1	65.3*	0.5
C[C@@H]1CCCCO[C@@H](CN(C)C(=O)Nc2ccccc2)[C@H](C)CN([C@@H](C)CO)C(=O)c2cc(NS(=O)(=O)c3ccc(Cl)cc3)ccc2O1	0.0	x	3.8	-71.0	x	x
Fc1ccc2nc(C3CCN(Cc4nc(CC5CC5)no4)CC3)[nH]c2c1	8.6*	-7.3	x	-13.5	1.5	-14.7
Cc1csc(NC(=O)CN2C(=O)COc3ccc(Cl)cc32)n1	-2.4	28.9*	1.5	-11.1	0.6	-13.5
CO[C@@H]1CN(C)C(=O)c2cc(NC(=O)Nc3ccccc3Cl)ccc2OC[C@H](C)NC[C@@H]1C	-3.0	x	3.1	-0.2	x	x
Nc1nc(NCC2CCCO2)nc(Nc2cccc(F)c2)c1[N+](=O)[O-] (stereo unspecified)	-0.8	10.1	x	-12.4	2.4	-0.9
CCCCN(CC)C(=S)Nc1ccc2nc(N3CCN(C)CC3)cc(C)c2c1	-2.3	6.1	45.5	34.4	-1.6	-1.3
CCc1ccc(NC(=S)/N=C(\N)Nc2nc(C)c3cc(CC)ccc3n2)cc1	2.5	-6.8	x	-5.9	-1.5	15.4
COc1ccc2cc1Oc1ccc(cc1)C[C@H]1c3c(cc(OC)c4c3Oc3c(ccc5c3[C@H](C2)N(C)CC5)O4)CCN1C	x	u	74.4*	x	-14.1	-13.6
CO[C@@H]1CN(C)C(=O)c2cc(NC(=O)c3cnccn3)ccc2OC[C@H](C)N(CC2CC2)C[C@H]1C	1.1	x	x	9.4	x	x
SMILES	CFTR F508del cor	dFosB activator	RAD54 branch	RAD52 inh	N-glyco inh	PvdQ inh
COc1cc(NC(=O)CCCn2c(=S)[nH]c3ccccc3c2=O)cc(OC)c1OC	-0.1	-11.0	-5.8	-7.8	-2.1	-14.8
C#CCOCCOCCOCCNc1nc(N2CCN(C(=O)CCCCCCCCCCNC(=O)Cn3cc(CCCCCN)nn3)CC2)nc(N2CCN(C(=O)CCCCCCCCCCNC(=O)Cn3cc(C[C@@H](C)O)nn3)CC2)n1	x	u	-0.3	52.1*	4.7	-1.4
C[C@@H]1CN([C@@H](C)CO)C(=O)c2cc(NC(=O)CCCN(C)C)ccc2O[C@@H](C)CCCCO[C@@H]1CN(C)C(=O)Cc1ccccc1	-0.5	x	3.4	1.0	x	x
C[C@@H]1CN([C@H](C)CO)C(=O)c2cccc(NC(=O)Nc3ccccc3)c2O[C@@H]1CN(C)C	0.5	x	2.5	10.7	x	x
COc1cccc(NC(=O)N2[C@@H]3CNC[C@H]2C3c2ccc(/C=C/c3ccccc3)cc2)c1 (stereo partly specified)	1.4	x	x	54.0*!	x	x
CO[C@@H]1CN(C)C(=O)c2ccc(NC(=O)C3CC3)cc2OC[C@H](C)N(CCC(F)(F)F)C[C@H]1C	2.8	x	-0.2	12.1	x	x
C[C@@H]1CN([C@@H](C)CO)C(=O)c2cc(NC(=O)c3ccncc3)ccc2O[C@@H](C)CCCCO[C@@H]1CN(C)Cc1ccc(C(=O)O)cc1	-1.8	x	3.4	59.2*	x	x
C[C@@H]1CCCCO[C@H](CN(C)C(=O)Nc2ccccc2)[C@H](C)CN([C@@H](C)CO)C(=O)c2cc(NC(=O)c3ccncc3)ccc2O1	3.8	x	4.0	-4.0	x	x
CCOc1ccccc1C1c2[nH]c3ccccc3c2C[C@H]2C(=O)N(C3CCN(Cc4ccccc4)CC3)CC(=O)N12 (stereo partly specified)	2.0	63.5*	-7.0	-9.2	-7.2	6.0
O=C(NCC[C@H]1CC[C@H](NC(=O)C2CCCC2)[C@H](CO)O1)c1ccc(F)cc1	-0.9	x	-7.9	-16.2	x	x
